In PubChem BioAssay (NCATS):
Inconclusive results are not listed. Values without a mark were called inactive. Calls of active or inactive are those of the source. Calls follow the shape of the dose curve; as a rule, active = well fitted inhibition curve with a large enough effect; inconclusive = small, poorly fitted or top-dose-only effect; inactive = no such curve, though single readings can be large or run the other way.

Target: Rap guanine nucleotide exchange factor 4 (Homo sapiens) (UniProt Q8WZA2)
Experiment: Confirmatory qHTS for antagonist of cAMP-regulated guanine nucleotide exchange factor 4 (EPAC2) (AID 1645885); also: nearly all actives have a fitted effect of over 25% in size; also: potency is read from the fitted curve at half-maximal effect; as to activity change, negative = inhibition: % is scaled to controls: 0 for no effect and ±100 for the full control effect
Details: EPAC2 Rap1B-BODIPY-GDP exchange fluorescence, biochemical; series mostly up to 12.7 µM; activity change, negative = inhibition: at the top concentration

Rap guanine nucleotide exchange factor 4 (Homo sapiens), sequence (Q8WZA2 whole entry, looked up): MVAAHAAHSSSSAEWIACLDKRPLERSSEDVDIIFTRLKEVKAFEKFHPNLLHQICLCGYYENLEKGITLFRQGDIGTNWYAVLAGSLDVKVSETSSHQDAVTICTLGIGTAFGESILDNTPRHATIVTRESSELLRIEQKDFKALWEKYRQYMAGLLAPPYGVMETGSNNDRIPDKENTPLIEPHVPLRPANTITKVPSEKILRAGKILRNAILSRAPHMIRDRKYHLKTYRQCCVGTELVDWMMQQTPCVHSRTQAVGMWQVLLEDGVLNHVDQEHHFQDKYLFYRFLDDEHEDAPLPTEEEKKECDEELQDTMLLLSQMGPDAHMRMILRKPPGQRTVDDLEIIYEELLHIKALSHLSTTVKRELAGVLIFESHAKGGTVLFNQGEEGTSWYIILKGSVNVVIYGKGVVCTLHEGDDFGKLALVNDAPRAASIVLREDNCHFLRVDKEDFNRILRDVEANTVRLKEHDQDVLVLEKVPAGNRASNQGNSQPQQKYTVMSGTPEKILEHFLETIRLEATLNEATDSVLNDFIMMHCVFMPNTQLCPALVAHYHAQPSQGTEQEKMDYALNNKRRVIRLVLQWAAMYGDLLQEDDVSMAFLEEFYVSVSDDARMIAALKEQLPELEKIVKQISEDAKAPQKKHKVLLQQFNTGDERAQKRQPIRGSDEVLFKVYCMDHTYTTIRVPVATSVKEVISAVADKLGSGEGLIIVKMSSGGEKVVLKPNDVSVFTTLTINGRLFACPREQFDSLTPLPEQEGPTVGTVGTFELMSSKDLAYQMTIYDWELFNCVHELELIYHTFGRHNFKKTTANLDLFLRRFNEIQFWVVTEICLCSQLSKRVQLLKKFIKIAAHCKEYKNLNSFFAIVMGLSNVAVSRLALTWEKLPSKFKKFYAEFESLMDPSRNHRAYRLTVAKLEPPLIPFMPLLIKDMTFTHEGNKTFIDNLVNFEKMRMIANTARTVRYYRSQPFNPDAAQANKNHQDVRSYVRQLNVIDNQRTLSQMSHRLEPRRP

Row | Compound | activity change, negative = inhibition | Potency
1 | COc1ccccc1NC(=O)Cc1ccc(-c2ccccc2)cc1 | -13.3% [at 114 µM] | 
2 | CCCc1nn2c(=O)cc(COC(=O)c3ccc(NC(=O)COc4ccccc4F)cc3)nc2s1 | 8% | 
3 | Nc1cccc2c(O)cc(S(=O)(=O)O)cc12 |  | 757 nM (active)
4 | CCn1cc(C=C2C(=O)c3ccccc3C2=O)c2ccccc21 | -17.4% [at 114 µM] | 
5 | CCN(CC)c1ccc(/C=c2\sc3nc4ccccc4n3c2=O)c(O)c1 | -16% [at 114 µM] | 
6 | CN(Cc1ccccc1)c1nc(-c2ccc(F)cc2)cc(C(F)(F)F)n1 |  | 84.9 nM (active)
7 | O=C(O)c1ccccc1-c1ccc(/C=C/c2cc(C(F)(F)F)[nH]c(=O)n2)o1 | 61.4% | 
8 | COc1ccc2ccccc2c1C(O)c1nccn1C (stereo unspecified) | -0.502% [at 114 µM] | 
9 | COc1ccc(Cn2c(=O)cc(C)[nH]c2=S)cc1 | -21.1% | 
10 | CCC(=O)N1CCc2cc(CNC(=O)c3ccccc3C)ccc21 | 2.45% | 
11 | COc1ccc2[nH]cc(CCNc3ncncc3-c3ccccc3Cl)c2c1 | -12.5% [at 114 µM] | 
12 | Cc1cc(C)c(S(=O)(=O)N(C)c2ccccc2)c(C)c1 |  | 23900 nM (active)
13 | CCc1ccc[n+](-c2[nH]c(=O)sc2/C=N/NC([S-])=Nc2ccccc2)c1 | 20.8% [at 114 µM] | 

Target: Rap guanine nucleotide exchange factor 3 (Homo sapiens) (UniProt O95398)
Experiment: Counterscreen qHTS for antagonist of cAMP-regulated guanine nucleotide exchange factor 3 (EPAC1) (AID 1645888);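 also: fluorescence loss as bound BODIPY-GDP is released from Rap1B; % of control where 0% means no effect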
Details: Rap1B-BODIPY-GDP nucleotide exchange, fluorescence; series mostly up to 154 µM; activity change, negative = inhibition: at the top concentration
Procedure, shortened: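 Rap1B-BODIPY-GDP 250 nM + GDP 50 uM; cpds 7-pt, final 9.74 nM–152 uM (activator mode) or from 7.32 nM upwards (inhibitor mode); RT; FI 480/540 nm at 5 and 30 min, then ± cAMP, reread.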

Rap guanine nucleotide exchange factor 3 (Homo sapiens), sequence (O95398 whole entry, looked up): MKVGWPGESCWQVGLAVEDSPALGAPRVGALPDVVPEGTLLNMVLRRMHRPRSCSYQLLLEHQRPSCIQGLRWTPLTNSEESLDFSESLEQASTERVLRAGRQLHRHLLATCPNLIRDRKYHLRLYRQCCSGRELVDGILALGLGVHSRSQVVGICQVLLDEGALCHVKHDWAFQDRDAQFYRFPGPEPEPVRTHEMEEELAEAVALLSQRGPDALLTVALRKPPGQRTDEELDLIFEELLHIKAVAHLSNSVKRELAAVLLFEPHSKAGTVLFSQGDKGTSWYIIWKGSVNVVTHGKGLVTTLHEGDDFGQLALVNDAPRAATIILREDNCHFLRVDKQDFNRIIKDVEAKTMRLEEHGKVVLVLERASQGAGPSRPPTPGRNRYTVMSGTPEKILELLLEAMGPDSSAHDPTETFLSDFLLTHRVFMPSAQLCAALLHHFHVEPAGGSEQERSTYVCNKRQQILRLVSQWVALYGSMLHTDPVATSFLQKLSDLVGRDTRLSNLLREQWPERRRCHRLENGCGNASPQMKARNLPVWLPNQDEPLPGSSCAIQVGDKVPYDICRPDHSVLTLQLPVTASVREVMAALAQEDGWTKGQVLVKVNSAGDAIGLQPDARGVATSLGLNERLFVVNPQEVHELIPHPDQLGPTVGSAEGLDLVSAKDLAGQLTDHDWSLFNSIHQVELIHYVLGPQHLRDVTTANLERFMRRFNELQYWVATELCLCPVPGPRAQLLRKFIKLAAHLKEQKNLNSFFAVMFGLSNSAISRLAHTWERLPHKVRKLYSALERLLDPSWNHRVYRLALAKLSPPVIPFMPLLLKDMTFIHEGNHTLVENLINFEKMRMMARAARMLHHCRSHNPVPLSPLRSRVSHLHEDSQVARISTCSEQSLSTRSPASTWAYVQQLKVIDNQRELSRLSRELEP

Row | Compound | activity change, negative = inhibition
14 | CCCc1nn2c(=O)cc(COC(=O)c3ccc(NC(=O)COc4ccccc4F)cc3)nc2s1 | 34.5%
15 | CCCCn1nnnc1C(c1cc2ccccc2o1)N1CCCC1 (stereo unspecified) | -8.84%
16 | Cc1ccn2c(-c3csc(NCc4ccccc4)n3)c(C)nc2c1 | 32.5%
17 | CC(=O)N1N=C2c3ccccc3CCC2C1c1cccs1 (stereo unspecified) | -17.6% [at 30.8 µM]
18 | Nc1cccc2c(O)cc(S(=O)(=O)O)cc12 | 191%
19 | Cc1ccc(N2CC(NC(=O)C(=O)c3c[nH]c4ccccc34)CC2=O)cc1C (stereo unspecified) | 20.9%
20 | COc1ccc(NC(=O)CSc2ccccc2)cc1S(=O)(=O)N1CCCCC1 | 6.2%
21 | O=C(c1ccccc1F)n1c2c(c3ccccc31)CCCC2 | 6.61%
22 | Cn1ccc2c(N3CCCCCCC3)cc3c(c21)C1CCC3O1 (stereo unspecified) | 19.9%
23 | CCOc1nc(-c2ccccc2Cl)nc2ccccc12 | -11.6%
24 | CCOc1ccc(S(=O)(=O)N2CCCCC2)c(C)c1C | 39.4%
25 | CCn1cc(C=C2C(=O)c3ccccc3C2=O)c2ccccc21 | 3.98%
26 | COc1ccc2c(c1)CCc1c(C(=O)N(C)c3ccccc3)noc1-2 | 10.4%
27 | CCCCn1nnnc1C(c1cc2ccccc2o1)N1CCN(c2cc(C)nc3ccccc23)CC1 (stereo unspecified) | 11%
28 | CCN(CC)c1ccc(/C=c2\sc3nc4ccccc4n3c2=O)c(O)c1 | 46.6%
29 | COc1ccc(Cl)cc1NC(=O)CN(C)Cc1ccc(OC)c(OC)c1 | -13.5%
30 | COC(=O)c1ccc2nc(-c3ccc(F)cc3)c(Cc3ccsc3)n2c1 | -9.08% [at 30.8 µM]
31 | CN(Cc1ccccc1)c1nc(-c2ccc(F)cc2)cc(C(F)(F)F)n1 | -2%
32 | Cc1oc2cc(Br)c(O)c(Br)c2c1-c1ccccc1 | -15.2%

Row | Compound | activity change, negative = inhibition
33 | COc1c(Cl)cc(Cl)cc1CNc1ccc(S(N)(=O)=O)cc1 | 3.79%
34 | O=C(COc1ccc(Br)cc1Cl)c1ccc[nH]1 | -0.507%
35 | O=c1ccc(NS(=O)(=O)c2ccc(Cl)cc2)cn1Cc1ccc(Cl)c(Cl)c1 | -11.2%
36 | O=C(O)c1ccccc1-c1ccc(/C=C/c2cc(C(F)(F)F)[nH]c(=O)n2)o1 | 309% [at 30.8 µM]
37 | COc1ccc2ccccc2c1C(O)c1nccn1C (stereo unspecified) | 6.5%
38 | COc1ccc(Cn2c(=O)cc(C)[nH]c2=S)cc1 | -27% [at 30.8 µM]
39 | Cc1cc(C)c2c(CN3CCCCC3C)cc(=O)oc2c1 (stereo unspecified) | -3.91% [at 30.8 µM]
40 | COCCN(CCOC)Cc1cc(=O)oc2cc(OC)c(Cl)cc12 | -10.8% [at 30.8 µM]
41 | CC1CCCN(C2(O)C(=O)Nc3c(C(F)(F)F)cccc32)C1 (stereo unspecified) | -14.6% [at 30.8 µM]
42 | Cc1cc2ccccn2c1C(=O)c1ccc(F)cc1 | 11.6%
43 | O=C(O)CCNC(=O)c1ccc(NC(=O)C(c2ccccc2)c2ccccc2)cc1 | 28.3%
44 | C=C(C)Cn1c(C)cc(C)c(S(=O)(=O)c2ccccc2C)c1=O | -6.66% [at 30.8 µM]
45 | CCC(=O)N1CCc2cc(CNC(=O)c3ccccc3C)ccc21 | 7.34%
46 | COc1ccc(Nc2cccc3ccccc23)cc1 | -12.4%
47 | Cc1cc(C)c(S(=O)(=O)N(C)c2ccccc2)c(C)c1 | 10.6%
48 | O=C1OC(c2ccccc2)(c2ccccc2)c2ccsc21 | 0.566%
49 | O=C1CSC(=Nc2ccccc2)N1Cc1ccccc1 | -7.35%
50 | CCc1ccc[n+](-c2[nH]c(=O)sc2/C=N/NC([S-])=Nc2ccccc2)c1 | 125%
51 | COc1cc(NC(C)=O)ccc1-c1cc2ccccc2oc1=O | -5.64%
